# Compounds with a hit are over-represented: about 11% of the library has one in this group of screens.
# HTT aggregate: inhibitors of mutant huntingtin aggregate formation in PC12 cells. PC12 HttQ103-GFP aggregates, Acumen cytometry, 40 h. Potency, µM (series often up to 46.1 µM), for inactives: at the top dose activity change, negative = inhibition, usual class: inhibitors. 220,000 tested, 1.1% active. AID 1688; active = well fitted curve in the direction sought with a large enough effect; inconclusive = small, poorly fitted or top-dose-only effect, or another doubt; inactive = no such curve, though single readings can be large; an effect the other way counts as inactive or inconclusive; note: potency is the fitted concentration of half-maximal effect; % is set by controls: 0 for no effect and ±100 for the full control effect; nearly all actives have a fitted effect of over 60% in size
#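 Read-out: GFP aggregate count by laser scanning cytometer (488 nm excitation, 500-530 nm emission, 1–25 µm objects >6 SD above background). Cells: PC12, inducible HTTex1-Q103-GFP, 100 nM tebufenozide; compounds titrated.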
# GoLoco inh red: blocks human Gai1 binding to RGS12 GoLoco peptide, red readout; 230,000 tested, 0.44% active; P63096; Gai1:RGS12 GoLoco peptide FP, rhodamine, 10 min; Potency, µM (highest dose often 61.6 µM), without a hit: at the highest dose activity, negative = inhibition, usual class: inhibitors; AID 880; active = well fitted inhibition curve with a large enough effect, not every such curve was filed as active; inactive = no such curve, though single readings can be large or run the other way; note: potency is the fitted concentration of half-maximal effect; % is set by controls: 0 for no effect and ±100 for the full control effect; nearly all actives have a fitted effect of over 30% in size
# Target sequence (P63096 whole entry, looked up): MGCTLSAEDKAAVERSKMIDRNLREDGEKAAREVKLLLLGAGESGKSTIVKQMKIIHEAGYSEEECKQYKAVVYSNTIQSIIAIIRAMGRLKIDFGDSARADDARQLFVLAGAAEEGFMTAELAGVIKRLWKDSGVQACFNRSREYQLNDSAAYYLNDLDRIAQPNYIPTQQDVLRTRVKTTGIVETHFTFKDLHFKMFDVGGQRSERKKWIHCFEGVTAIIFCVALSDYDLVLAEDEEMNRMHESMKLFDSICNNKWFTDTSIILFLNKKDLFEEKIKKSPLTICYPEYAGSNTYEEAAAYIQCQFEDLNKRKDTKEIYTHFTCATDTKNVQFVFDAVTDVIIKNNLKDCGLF
# PNC assembly inh: blocks assembly of the perinucleolar compartment | PC3M PTB-GFP, PNC prevalence imaging, 16 h; hits give low values | 140,000 tested, 3.1% active | activity change (PNC), negative = inhibition, % at 10 µM;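 active = readout at or below -70, meaning at least 70% loss of cells showing the perinucleolar compartment, a nuclear body marking cancer cells; inconclusive = readout between -30 and a set limit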;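 note: plate controls were DMSO wells for no effect and camptothecin positive control wells for full effect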
#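 PC3M cells stably expressing PTB-GFP, 750–1000 cells/well, treated 16 h at 37 °C with compound (23 nl of library stock), in duplicate. After paraformaldehyde fixation and Hoechst stain, imaged at 20x; PNC prevalence scored by image analysis.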
# ALDH1A1 block: inhibitors of human aldehyde dehydrogenase 1A1. P00352. Potency, µM (series often up to 75.3 µM), without a hit: top-dose activity, negative = inhibition, most hits filed as inhibitors. 220,000 tested, 7.3% active. AID 1030. Purified ALDH1A1, NADH fluorescence, propionaldehyde substrate;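 note: potency is the fitted concentration of half-maximal effect; plate controls were no enzyme wells and a reference inhibitor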
# HPGD inh: inhibitors of human 15-hydroxyprostaglandin dehydrogenase (HPGD); P15428; Potency, µM, without a hit: at the highest dose activity change, negative = inhibition, most hits filed as inhibitors; purified HPGD, NADH fluorescence kinetic, PGE2 substrate; AID 894; 150,000 tested, 4.3% active; note: potency is the fitted concentration of half-maximal effect; % is set by controls: 0 for no effect and ±100 for the full control effect
# Target sequence (P15428 whole entry, looked up): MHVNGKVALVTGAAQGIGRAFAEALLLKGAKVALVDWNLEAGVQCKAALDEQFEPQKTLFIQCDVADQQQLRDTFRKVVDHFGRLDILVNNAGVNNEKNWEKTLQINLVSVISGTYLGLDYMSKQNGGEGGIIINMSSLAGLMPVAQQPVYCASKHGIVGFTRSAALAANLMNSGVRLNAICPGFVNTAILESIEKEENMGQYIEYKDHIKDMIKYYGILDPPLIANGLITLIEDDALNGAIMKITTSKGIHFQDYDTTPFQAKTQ
#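 20 nM HPGD preincubated 15 min at room temperature with compound in 50 mM Tris-HCl pH 8, 0.01% Tween 20. Started with 1 mM NAD+ and 30 uM prostaglandin E2; NADH fluorescence (360/450 nm) read 5 times over 30-s intervals, last minus first.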
# HTT cytoprotect: cytoprotection in Huntington HTT-Q103 PC12 cell model; 230,000 tested, 0.14% active; PC12 HTT-Q103 induced, cytoprotection, ATP luminescence, 40 h; Potency, µM (top dose mostly 56.4 µM), for the others: cytoprotection (ATP increase), usual class: activators; active = well fitted curve in the direction sought with a large enough effect; inconclusive = small, poorly fitted or top-dose-only effect, or another doubt; inactive = no such curve, though single readings can be large; an effect the other way counts as inactive or inconclusive; note: potency is the fitted concentration of half-maximal effect; % of control where 0% means no effect; nearly all actives have a fitted effect of over 45% in size
#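 Huntington model: PC12 line, ecdysone-inducible HTTQ103 exon1–GFP, tebufenozide 100 nM. Test articles in a dose series. Endpoint luminescence from cellular ATP.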
# Active calls of the source: *; ? = inconclusive; nt = no result given; [ ] = dose if it differs, or a comment. Unless noted, calls come from the whole dose curve; as a rule, active = well fitted inhibition curve with a large enough effect (not every such curve was filed as active); inconclusive = small, poorly fitted or top-dose-only effect, or another doubt; inactive = no such curve, though single readings can be large or run the other way.
SMILES,HTT aggregate,GoLoco inh red,PNC assembly inh,ALDH1A1 block,HPGD inh,HTT cytoprotect
Cc1ccc(S(=O)(=O)N(C)CC(=O)N2CCCc3ccccc32)cc1,-6%,-3%,-1,?,-23%,-6%
Cc1ccc(S(=O)(=O)N(C(=O)c2ccncc2)c2ccc(OC(=O)c3ccncc3)c3ccccc23)c(C)c1,?,-13%,22,7.9µM*,28µM*,-97%
C/C(=N/NC(=O)CNC(=O)c1cccc(F)c1)c1ccc2c(c1)CCCC2,6%,-2%,nt,7%,nt,-24%
Clc1ccc(Cl)c(-c2nn3c(Cn4cnc5ccccc54)nnc3s2)c1,nt,nt,nt,nt,nt,-4%[0.074 µM]
Cc1noc(C)c1C(=O)N1CCC[C@@]2(CCN(c3ccccc3)C2)C1,nt,-5%,nt,-4%,-3%,6%
Cc1nc2ccccc2n1CC(=O)NCc1ccccc1,?,-3%,-103*,3%,1%,-23%[0.074 µM]
COC(=O)c1ccc2c(=O)n(Cc3ccc(C(=O)NCCCN4CCC(C)CC4)cc3)c(=S)[nH]c2c1,27%,11%,nt,?,nt,14%[10 µM]
CCOC(=O)N1CCN(C(=O)CN(c2cccc(C)c2)S(=O)(=O)c2ccc(C)cc2)CC1,-4%,-3%,54,?,-3%,4%
C/C(=C\C(=O)Nc1nccs1)c1ccccc1,-9%,3%,18,-5%,16µM*,-30%
CCn1c(C)cc(C=C2C(=O)c3ccccc3C2=O)c1C,-11%[9.22 µM],12%,nt,11µM*,nt,13%[10 µM]
COCCn1c(SCC(=O)c2ccc(Cl)cc2)nnc1C(C)C,12%,4%,19,9.5µM*,?,-11%
O=C(COc1ccc(Cl)cc1)N1CCN(c2ccc([N+](=O)[O-])c(N3CCCCC3)c2)CC1,1%,-12%,27,2.5µM*,-9%,-31%[10 µM]
Cn1c(CNC(=O)c2ccccc2)nnc1SCC(=O)Nc1nccs1,2%[9.22 µM],11%,nt,5%,nt,-19%
N#Cc1cc2c(nc1SCC(=O)N1CCCCC1)CCCCC2,6%,-14%,13,22µM*,25µM*,-12%[0.074 µM]
CCSc1sccc1C1C(C#N)=C(N)N(c2cccnc2)C2=C1C(=O)CC(C)(C)C2 (stereo not given),-3%,4%,-6,-6%,-10%,7%
c1ccc2[nH]c(CN3CCCCCC3)nc2c1,-7%,11%,15,-4%,-17%,8%[1.9 µM]
CCn1c(CNc2ccc(F)cc2)nnc1SCC(=O)N1CCCc2ccccc21,5%,-4%,-20,?,-18%,11%[10 µM]
CC(=O)C1=C(C)N(Cc2ccco2)C(=O)N[C@@H]1c1ccccc1,nt,4%,nt,4%,-6%,-9%
COc1ccc(/C=C/C(=O)NC(=S)NNC(=O)c2cccnc2)cc1OC,-14%,10%,-9,4%,32µM*,-27%
O=C(O)c1cccc(NC(=O)C2C3C=CC(C3)C2C(=O)O)c1 (stereo not given),-5%,nt,?,?,nt,-21%
Cc1ccc(S(=O)(=O)NCCCCCC(=O)NC(C)(C)CO)cc1,-7%,-4%,?,7.9µM*,-9%,-14%
Cc1cc(C)nc(NC(=O)c2ccc([N+](=O)[O-])o2)n1,?,1%,-86*,-1%,12%,-6%[10 µM]
O=C(Nc1cccc(F)c1)N1CCC2(CC1)CCN(C(=O)c1csnn1)CC2,nt,-1%,nt,5%,-1%,-16%
COc1ccc(Oc2ncc3ncc(=O)n(CCc4ccccc4)c3n2)cc1,nt,9%,nt,0.89µM*,-4%,23%
Cc1cccc(NC(=O)c2ccc(N3CCCCC3)c([N+](=O)[O-])c2)n1,-22%,9%,26,13µM*,?,-43%
SMILES,HTT aggregate,GoLoco inh red,PNC assembly inh,ALDH1A1 block,HPGD inh,HTT cytoprotect
Cc1cc(C)cc(C(=O)NC(=S)Nc2ccc3c(c2)OCCO3)c1,24%,nt,14,13µM*,nt,6%[10 µM]
COc1ccc(CCC(=O)Nc2c(C)n(C)n(-c3ccccc3)c2=O)cc1,1%,1%,nt,-3%,nt,-8%
COC(=O)Nc1nn(-c2ccc(OC)cc2)c(=O)c(C#N)c1C,-4%,-5%,nt,25µM*,nt,-10%
C/C(=N\NC(=O)c1ccc(Br)cc1)c1ccccc1,-15%,6%,75,1%,-11%,-24%
COc1ccc(NC(=O)C2CC(=O)n3cnnc3S2)cc1 (stereo not given),4%,-9%,?,0.71µM*,18µM*,-6%
O=C(NCc1ccc2c(c1)OCO2)c1cccc(F)c1,-9%,12%,3,-1%,16µM*,-6%
CCCC1=C(C(=O)OCC)C(c2ccc(N(C)C)cc2)n2ncnc2N1 (stereo not given),6%,nt,29,1%,nt,3%
Cc1ccc(CSc2nc3ccccc3cc2C=O)cc1,?,0%,-28,?,5µM*,-65%[10 µM]
CCOc1cc2c(cc1OCC)C(c1ccc(OC)cc1)N(c1ccccc1)C(=O)C2 (stereo not given),4%,-2%,-15,4%,-16%,9%[10 µM]
COc1ccccc1OCCCOc1ccc([N+](=O)[O-])cc1Cl,-11%,479%,42,-3%,16µM*,-12%
Cc1cccc2sc(NC(=O)[C@@H]3CCCN3C(=O)c3cccs3)nc12,3%,nt,12,-4%,nt,-13%[10 µM]
Cc1ccc(CNC(=O)CSc2c3c(nc4cc(Cl)ccc24)CCCC3)o1,17%[9.22 µM],-3%,?,20µM*,?,?
CCCS(=O)(=O)N1CCC(C(=O)NC2CCC(C)CC2)CC1 (stereo not given),14%,nt,-5,13µM*,nt,-3%
CCNc1ncc2nc(-c3cccs3)c(=O)n(CCC#N)c2n1,nt,27%,nt,?,nt,-52%
CN(CC(=O)Nc1sc2c(c1C#N)CCCCC2)Cc1nc2ccccc2c(=O)[nH]1,?,21%,nt,?,nt,-43%
CC(C)c1ccc(NC(=O)C(c2ccc3c(c2)OCO3)N2CCN(C(=O)c3ccco3)CC2)cc1 (stereo not given),-10%,-3%,16,?,-24%,-19%
O=C(O)c1ccccc1/C=N/Nc1ccc(S(=O)(=O)N2CCCC2)cc1[N+](=O)[O-],5%[9.22 µM],5%,nt,13µM*,nt,6%[10 µM]
COc1cc(C2NC(=S)NC(c3ccccc3)=C2C(C)=O)cc(Cl)c1OCC(=O)O (stereo not given),3%,17%,92,?,-20%,7%
O=C(O)c1ccc(C[n+]2c(-c3ccccc3)csc2Nc2ccccc2)cc1,1%,-4%,72,-14%,16µM*,18%[1.9 µM]
Cc1scc(C(=O)N2CCN(c3ccc(Cl)cc3)CC2)c1C,-1%,66%,nt,20µM*,nt,3%[10 µM]
Cc1c(C)n(Cc2ccccc2)c2ccc(C(=O)OCCN(C)C)cc12,-8%,9%,nt,-10%,nt,-16%
O=C(NC(=S)Nc1ccccc1C(F)(F)F)c1ccccc1F,17%,8%,nt,4%,nt,5%
C=CC(=O)N=c1sc2ccccc2n1-c1ccccc1,?,6%,nt,0.22µM*,nt,-137%
CCNc1ncc2nc(CCc3ccccc3)c(=O)n(CCOC)c2n1,nt,-1%,nt,?,?,-57%

# Source: PubChem
